# In PubChem BioAssay AID1851 (National Center for Advancing Translational Sciences (NCATS), 2009):
# The whole screen tested about 16,000 compounds, of which about 5,100 (32%) were called active. Another 25% or so got no clear call; they are omitted. The list shows a part of the results. Unmarked numbers belong to inactive results. Calls come from the whole dose curve; as a rule, active = well fitted curve in the direction sought with a large enough effect; inconclusive = small, poorly fitted or top-dose-only effect, or effect the other way; inactive = no such curve, though single readings can be large or run the other way.
# Molecular target: Cytochrome P450 3A4 (Homo sapiens) (UniProt P08684)
# Sequence (P08684 whole entry, looked up): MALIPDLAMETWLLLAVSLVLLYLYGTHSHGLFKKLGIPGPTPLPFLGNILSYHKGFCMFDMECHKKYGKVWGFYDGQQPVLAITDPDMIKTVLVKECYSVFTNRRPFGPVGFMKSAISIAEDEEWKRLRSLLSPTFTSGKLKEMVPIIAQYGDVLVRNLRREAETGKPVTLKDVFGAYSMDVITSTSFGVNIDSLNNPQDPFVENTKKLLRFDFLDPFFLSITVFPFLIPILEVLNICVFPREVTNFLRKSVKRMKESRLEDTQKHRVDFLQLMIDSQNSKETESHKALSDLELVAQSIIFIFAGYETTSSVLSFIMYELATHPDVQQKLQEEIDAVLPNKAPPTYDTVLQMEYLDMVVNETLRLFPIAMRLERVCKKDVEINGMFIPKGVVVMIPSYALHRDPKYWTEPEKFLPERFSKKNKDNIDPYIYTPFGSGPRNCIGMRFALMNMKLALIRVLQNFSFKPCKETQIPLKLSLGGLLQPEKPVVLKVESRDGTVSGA
# Experiment: Cytochrome panel assay with activity outcomes
# Conditions: recombinant CYP, pro-luciferin dealkylation, luminescence, p450-cyp3a4; series mostly up to 57.1 µM; activity, negative = inhibition: at the top concentration
# % is set by controls: 0 for no effect and ±100 for the full control effect.
Structure (SMILES),AC50,"activity, negative = inhibition"
CN(Cc1ccco1)c1ncncc1-c1cccc(NS(C)(=O)=O)c1,0.794 µM (active),–
CC(=O)OC[C@@H]1O[C@H](C/C=N\OC[C@@H](O)COCc2ccco2)C=C[C@@H]1OC(C)=O,–,-26.2% [at 11.4 µM]
O=C(N[C@@H](c1ccccc1)[C@@H]1C[C@H]1C(=O)NCc1ccccn1)OCc1ccccc1,6.31 µM (active),–
Cc1ccc(S(=O)(=O)N(Cc2ccccc2)c2ccccc2C(=O)NCc2ccco2)cc1,2.51 µM (active),–
CCCC[C@H]1C[C@@H]1[C@@H]1N(P(=O)(c2ccccc2)c2ccccc2)[C@](CO)(c2ccccc2)CC12CC2,2 µM (active),–
Cc1c(Cl)c([N+](=O)[O-])nn1Cc1ccc(C(=O)N/N=C\c2cc(Cl)ccc2O)o1,2.24 µM (active),–
O=C1C=C(NCC2CCCO2)C2(CCCCC2)O1 (centres undefined),–,-10.6%
CN(C)CN1CSC(=S)N(CN(C)C)C1,–,-11.6% [at 11.4 µM]
Cn1cccc1C(=O)N1CCC2(CCCN(c3ncccn3)C2)CC1,–,-4.9%
CC(C)(C)c1ccc(OC(=O)Cn2c(C(F)(F)F)nc3ccccc32)cc1,–,23%
CCOC(=O)Cc1cc(=O)n2[nH]c(C)c(C#N)c2n1,–,14%
COc1ccc(C/C(N)=N/OC(=O)Cc2ccccc2)cc1OC,3.16 µM (active),–
Cc1ccc(C(=O)NCCNc2ccc(Cl)cc2[N+](=O)[O-])o1,6.31 µM (active),–
O=C(O)/C=C(/C(=O)O)[C@]12CCN3CC4=CCO[C@@H]5CC(=O)N[C@@H]1[C@H]5[C@H]4C[C@H]32,–,2.64% [at 11.4 µM]
CCCCOC(=O)Nc1ccc(C)c(Cl)c1,–,-24.3%
COCC(=O)N1CCC2(CC1)CCN(c1ncccn1)CC2,–,-11.9%
CN(C)C(=O)c1ccc(-c2cncnc2NCCc2cnc[nH]2)cc1,6.31 µM (active),–
N[C@@H](Cc1ccccc1)C(=O)O,–,-6.07% [at 11.4 µM]
O=C(N/N=C/c1ccc(O)cc1)c1ccc(COc2cc(Cl)ccc2Cl)o1,–,-27.3% [at 2.29 µM]
Oc1ccccc1-c1nnc(-c2ccc(C(F)(F)F)cc2)o1,–,6.83%
O=C(CSc1nc2ccccc2c(=O)n1NC(=O)c1ccccc1)c1ccc(Cl)cc1,14.1 µM (active),–
N[C@H](C(=O)O)c1ccc(C(=O)O)cc1,–,-13.3%
O=C(O)CSc1sc(=S)sc1SCC(=O)O,11.2 µM (active),–
NC(=O)CNC(=O)[C@@H]1CC2(CC(c3cccc([N+](=O)[O-])c3)=NO2)CN1C(=O)c1ccccc1 (some centres undefined),–,8.44% [at 2.29 µM]
COc1cccc([C@@H]2Oc3ccc(OC)cc3/C(=N/OC[C@@H](O)COCc3ccco3)[C@@H]2O)c1,3.16 µM (active),–

Structure (SMILES),AC50,"activity, negative = inhibition"
COc1ccc(NC(=O)C2(c3ccc(NC(=O)c4ccc(OC(C)=O)cc4)cc3)CCCC2)cc1,–,-14.1%
O=c1[nH]c(=S)[nH]nc1Cc1ccccc1,–,25.9%
C[N+](C)(C)CCCSc1nc2ccccc2[nH]1,–,4.86% [at 11.4 µM]
Clc1ccc(/C=N/Nc2nnc(-c3ncc[nH]3)c3ccccc23)cc1,15.8 µM (active),–
COc1cccc(C(C(=O)Nc2ccc(F)cc2)N(C(=O)Cn2nnc3ccccc32)C2CC2)c1 (centres undefined),2.82 µM (active),–
CN1CCC[C@@H](CC2c3ccccc3Sc3ccccc32)C1,–,-7.59% [at 25.6 µM]
CCn1cc(C(=O)O)c(=O)c2cc3c(cc21)OCO3,–,3.68%
CCCn1nnc(NC(=O)c2ccc(-c3cccc(Cl)c3)o2)n1,28.2 µM (active),–
CCSc1nc2ccccc2n1C(=O)/C=C\c1ccc(OC)c(OC)c1,20 µM (active),–
CO[C@@H]1COC(=O)[C@@H](CCSC)NC(=O)C/C=C\[C@@H](C)COC(=O)[C@H](C)NC(=O)C/C=C\[C@H]1C,–,-17.8% [at 11.4 µM]
CC[C@H]1C2=C3C(CC[C@H]4C(OCc5ccc(F)cc5C(F)(F)F)OC[C@](C)([C@@H]34)N(C(=O)OC(C)(C)C)C2)C2COC(=O)OCC21 (some centres undefined),20 µM (active),–
CSc1nncc(-c2ccc(F)c(F)c2)n1,–,13.4%
CC(=O)c1c(C(C)=O)c(C)n(NC(=O)c2ccncc2)c1C,–,-3.59%
O=c1c(-c2cc(F)cc(F)c2)nc2cnc(N3CCOCC3)nc2n1C[C@H]1CCCO1,–,6.88%
COc1ccccc1CNCC(O)(c1ccc(Cl)cc1)c1ccc(Cl)cc1,3.55 µM (active),–
COc1ccccc1C1(CC(=O)Nc2nccs2)CCOC(C(C)C)C1 (centres undefined),6.31 µM (active),–
COCCn1c(=O)c(-c2cccc(C#N)c2)nc2cnc(N(C)C)nc21,–,-19.3%
COc1cccc(-c2nccc(NC3CCNCC3)n2)c1,–,-19.4%
COc1ccc2nc(N)sc2c1,–,-20.7%
O=C(NNC(=O)C1CCCCC1)c1cnccn1,–,-0.435% [at 2.29 µM]
COc1ncc2nc(-c3ccc(F)cc3)c(=O)n(Cc3ccc(F)cc3)c2n1,3.16 µM (active),–
Cc1ccc(S(=O)(=O)ON=C2CCN(S(=O)(=O)c3ccccc3)CC2)cc1,–,9.52%
Cc1c(Cl)cccc1NC(=O)CCC(=O)NNC(=O)c1ccco1,–,1.8% [at 2.29 µM]
O=C(NCCCN1CCN(c2ccccc2F)CC1)C1CCC(=O)N1C1CCCCC1 (centres undefined),–,-23%
CCNc1ncc2nc(C)c(=O)n(Cc3cccs3)c2n1,15.8 µM (active),–

Structure (SMILES),AC50,"activity, negative = inhibition"
COc1ccc(NC(=S)Nc2ccccc2)cc1,–,-19.5% [at 11.4 µM]
CCNc1ncc2nc(-c3cccs3)c(=O)n(CCC#N)c2n1,6.31 µM (active),–
COc1ccc2c(c1)c(CC(=O)N1CCOCC1)c(C)n2C(=O)c1ccc(Cl)cc1,5.01 µM (active),–
COC(=O)CSc1nc(C)cc(C(F)(F)F)c1C#N,–,-14.9% [at 2.29 µM]
O=C(NNc1cccc(Cl)n1)Nc1ccccc1Cl,12.6 µM (active),–
CC1CCCN(CCCNC(=O)C2CC(=O)N(c3ccc(F)c(Cl)c3)C2)C1 (centres undefined),–,-29%
Cn1cccc1C(=O)N1CCC2(CCCN(c3cccc(-c4ccccc4)c3)C2)CC1,10 µM (active),–
COc1cccc(Cn2c(=O)c(-c3cccs3)nc3cnc(OC)nc32)c1,3.98 µM (active),–
Cc1ccc(CNCC(O)(c2ccc(F)cc2)c2ccc(F)cc2)cc1,2.24 µM (active),–
Nc1nc(N)c2[nH]cnc2n1 (tested in a mixture with another compound),–,-3.42% [at 11.4 µM]
COc1cccc([C@@H]2Oc3ccc(OC)cc3/C(=N/O[C@@H](C)CN3CCCCc4nc(C)c(C)cc43)[C@@H]2O)c1,3.98 µM (active),–
CC(C)CNC(=O)c1nc(-c2ccccc2)n(-c2ccccc2)n1,–,-3.69%
Cc1ccc(C)c(-c2cc(C(=O)Nc3nccs3)c3ccccc3n2)c1,2.82 µM (active),–
O=C(NC1CCCc2ccccc21)c1ccc(=O)[nH]c1 (centres undefined),–,10.9% [at 2.29 µM]
Cc1cccc(NC(=O)NNC(=O)c2cc(-c3ccccc3Cl)nc3ccccc23)c1,3.98 µM (active),–
COc1ccc(CCNC(=O)CCN2C(=O)C(C)Oc3ccc(C)cc32)cc1OC (centres undefined),1.78 µM (active),–
CN(C)c1ccc(NC(=O)CSc2nc(N)c(C(=O)Nc3ccc(N(C)C)cc3)s2)cc1,4.47 µM (active),–
COc1ccc(NC(=O)c2ccc(-c3ccc(-c4noc(C)n4)cc3C)cc2)cc1N1CCN(C)CC1,–,-16.4%
NC(=O)[C@H]1CC2(CC(c3cccc(NC(=O)c4ccccc4)c3)=NO2)CN1C(=O)[C@H]1CCC(=O)N1 (some centres undefined),–,10.5%
NOCC(=O)O,–,4.96%
O=C(Nc1ccccc1N1CCOCC1)c1ccccc1[N+](=O)[O-],–,14.2%
Cc1ccc(C)c(OCCCC(C)(C)C(=O)O)c1,–,5.28% [at 25.6 µM]
COc1ccccc1CNc1nc(-c2c(C)noc2C)nc2ccccc12,10 µM (active),–
COc1ccc(-n2c(=O)cnc3cnc(Oc4cccc(Cl)c4)nc32)cc1,10 µM (active),–
CCN(CC)CCNC(=O)Cn1nc(-c2ccc(C)cc2)ccc1=O,–,-12.6%

Structure (SMILES),AC50,"activity, negative = inhibition"
COc1ccc(-n2cccc2C=O)cc1OC,–,-5.8%
Cn1c(=O)c(-c2cccs2)nc2cncnc21,7.94 µM (active),–
COc1ccc(-c2csc(NC(=O)CCn3cnc4ccccc4c3=O)n2)cc1OC,11.2 µM (active),–
CN(C)/C(CN1CCN(C=O)CC1)=C1\N=C(c2ccccc2)OC1=O,–,-24.6%
COCC(=O)N1CCC2(CCCN(Cc3cc(C(F)(F)F)cc(C(F)(F)F)c3)C2)CC1,20 µM (active),–
COc1ccccc1NC(=O)CN1CCN(c2ccccc2F)CC1,–,-29.9%
CCC#CCOCC(=O)Nc1ccccc1,–,19.9%
Cc1cccc(CNc2nc(-c3ccc4c(c3)OCO4)nc3ccccc23)c1,0.398 µM (active),–
O=C(Nc1ccccc1-c1nc2ccccc2[nH]1)c1ccc(S(=O)(=O)N2CCCCC2)cc1,–,-23.2% [at 2.29 µM]
O=S(=O)(c1ccccc1)N1CCC[C@@]2(CCN(c3cccc(-c4ccccc4)c3)C2)C1,12.6 µM (active),–
C(=Nc1cnc2ccccc2c1)c1ccc2ccccc2n1,–,-12.4% [at 11.4 µM]
CCOC(=O)C1(C(=O)O)NC(=O)CC1c1ccccc1 (centres undefined),–,0.919%
COC(=O)[C@@]1(Cc2ccc(F)cc2)[C@H]2c3cc(C(=O)N(C)C)n(Cc4ccc(C(F)(F)F)nc4)c3C[C@H]2CN1C(=O)c1ccccc1,1.26 µM (active),–
N#Cc1c(-c2ccc(Cl)cc2)nc2n(c1=O)CCCS2,–,-15.8%
COCCn1c(=O)c(-c2ccc(F)cc2)nc2cnc(N(C)C)nc21,–,-3.27%
COc1ccc(/C=N/NC(=O)c2sccc2OCc2ccc(F)cc2)cc1OC,–,-9.08% [at 2.29 µM]
O=S(=O)(O)c1cc(O)c2c(O)c(N=Nc3cccc4ccccc34)c(S(=O)(=O)O)cc2c1,–,-11.8% [at 11.4 µM]
CCN(CC)CCCNC(=O)CC1Sc2ccccc2NC1=O (centres undefined),–,6.35%
COc1cccc(Cn2c(=O)c(CCc3ccccc3)nc3cnc(N4CCNCC4)nc32)c1,15.8 µM (active),–
COc1cccc(-c2nccc(N(C)Cc3ccco3)n2)c1,20 µM (active),–
CN1CCCC2(CCN(C(=O)c3cccn3C)CC2)C1,–,-7.48%
O=C(Nc1ccccc1)N1CCOCC1,–,-4.6%
COc1cccc(Cn2c(=O)c(-c3ccccc3)nc3cnc(OC)nc32)c1,7.94 µM (active),–
C=CCn1c(=O)c(C(=O)NCCN(CC)CC)c(O)c2ccccc21,–,-20.6%
